From PubChem BioAssay AID1159580 (chemical genetic matrix, 2015)
Values joined by “and” are separate entries in the source; they are usually repeats but may differ in a detail not shown here. Identical values can stand only once. Out of some 5,500 compounds screened, about 2,000 (36%) were called active. Inconclusive results (about 18%) are left out. No stated cut-off is given here; in the data, active means normalized growth mostly below about 0.91 (no sharp cut-off); inconclusive means no clear call, values can overlap the other calls; inactive means mostly above about 0.92. The list shows a part of the results.

Test: chemical genetic growth profiling, strain panel (AID 1159580);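 further: tested at 20 µM; growth read once vehicle control cultures reached saturation at 30 °C; 1 = growth at the plate median or of vehicle wells; lower values mean less growth of the strain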
Details: S. cerevisiae deletion strains, growth OD

Measured: normalized growth

CC(NCCC(c1ccccc1)c1ccccc1)c1ccccc1 (configuration not stated)
active: locus YAL021C, strain ccr4, active compounds read low 0.592 | locus YAL026C, strain drs2, active compounds read low 0.47 | locus YBR021W, strain FUR4, active compounds read low 0.447 | locus YBR023C, strain chs3, active compounds read low 0.799 | locus YBR279W, strain paf1, active compounds read low 0.893 | locus YDR069C, strain doa4, active compounds read low 0.57 | locus YDR195W, strain ref2 1.28 [resistant] | locus YDR388W, active compounds read low 0.328 | locus YER015W, strain faa2, active compounds read low 0.9 | locus YFR010W, strain ubp6, active compounds read low 0.559 | locus YGL253W, strain hxk2, active compounds read low 0.868 | locus YGR135W, strain pre9, active compounds read low 0.832 | locus YGR229C, strain SMI1, active compounds read low 0.623 | locus YGR252W, strain gcn5, active compounds read low 0.679 | locus YHR013C, strain ard1, active compounds read low 0.655 | locus YHR142W, strain chs7, active compounds read low 0.802 | locus YJL095W, strain BCK1 (second series), active compounds read low 0.901
inactive: locus YAL013W, strain DEP1, active compounds read low 0.925 | locus YAL030W, strain snc1, active compounds read low 0.992 | locus YBL061C, strain skt5, active compounds read low 0.934 | locus YBR009C, strain hhf1, active compounds read low 0.953 | locus YBR171W, strain sec66, active compounds read low 1 | locus YBR229C, strain ROT2, active compounds read low 0.946 | locus YBR231C, strain swc5, active compounds read low 0.944 | locus YCL011C, strain gbp2, active compounds read low 0.97 | locus YCL016C, strain dcc1, active compounds read low 0.964 | locus YCL029C, strain bik1, active compounds read low 0.975 | locus YCL061C, strain MRC1, active compounds read low 1.02 | locus YCL069W, strain vba3, active compounds read low 1.01 | locus YCR088W, strain abp1, active compounds read low 1.02 | locus YDL005C, strain med2, active compounds read low 1.03 | locus YDL035C, strain GPR1, active compounds read low 0.908 | locus YDL040C, strain nat1, active compounds read low 0.991 | locus YDL074C, strain BRE1, active compounds read low 0.831 | locus YDL101C, strain DUN1, active compounds read low 0.971 | locus YDL134C, strain PPH21, active compounds read low 0.968 | locus YDL185W, strain tfp1, active compounds read low 0.959 | locus YDL192W, strain arf1, active compounds read low 0.985 | locus YDR001C, strain nth1, active compounds read low 1.01 | locus YDR101C, strain arx1, active compounds read low 0.994 | locus YDR137W, strain rgp1, active compounds read low 0.981 | locus YDR150W, strain NUM1, active compounds read low 0.97 | locus YDR159W, strain sac3, active compounds read low 1.09 | locus YDR162C, strain NBP2, active compounds read low 0.936 | locus YDR297W, strain sur2, active compounds read low 1.01 | locus YDR318W, strain mcm21, active compounds read low 0.952 | locus YDR334W, strain swr1, active compounds read low 1.01 | locus YDR335W, strain msn5, active compounds read low 1 | locus YDR392W, strain spt3, active compounds read low 0.93 | locus YDR502C, strain sam2, active compounds read low 0.964 | locus YEL003W, strain gim4, active compounds read low 0.988 | locus YEL037C, strain rad23, active compounds read low 0.98 | locus YEL061C, strain CIN8 (second series), active compounds read low 1 | locus YEL061C, strain CIN8, active compounds read low 0.987 | locus YER016W, strain bim1, active compounds read low 1 | locus YER110C, active compounds read low 0.978 | locus YER111C, strain swi4, active compounds read low 1.01 | locus YER155C, strain BEM2 (second series), active compounds read low 0.978 | locus YER155C, strain BEM2, active compounds read low 0.999 | locus YER167W, strain BCK2, active compounds read low 0.964 | locus YGL078C, strain dbp3, active compounds read low 0.977 | locus YGL086W, strain mad1, active compounds read low 0.96 | locus YGL167C, strain pmr1, active compounds read low 1.01 | locus YGL173C, strain kem1, active compounds read low 0.971 | locus YGL227W, strain vid30, active compounds read low 1 | locus YGL240W, strain doc1, active compounds read low 1.05 | locus YGL248W, strain PDE1, active compounds read low 0.979 | locus YGR078C, strain PAC10, active compounds read low 0.909 | locus YHR027C, strain rpn1, active compounds read low 0.944 | locus YHR030C, strain SLT2, active compounds read low 0.974 and 0.983 | locus YHR079C, strain IRE1 (second series), active compounds read low 0.99 | locus YHR079C, strain IRE1, active compounds read low 0.982 | locus YHR094C, strain hxt1, active compounds read low 0.991 | locus YHR129C, strain ARP1, active compounds read low 0.974 | locus YHR200W, strain rpn10, active compounds read low 0.99 | locus YIL066C, strain RNR3, active compounds read low 0.948 | locus YIL073C, strain SPO22, active compounds read low 1.14 | locus YIL125W, strain kgd1, active compounds read low 0.989 | locus YIR030C, strain dcg1, active compounds read low 0.978 | locus YJL092W, strain hpr5, active compounds read low 0.986 | locus YJL095W, strain BCK1, active compounds read low 0.824 and 0.989 | locus YJL115W, strain asf1, active compounds read low 1 | locus YJL129C, strain trk1, active compounds read low 1 | locus YJL134W, strain LCB3, active compounds read low 0.988 | locus YJL154C, strain vps35, active compounds read low 0.998 | locus YJL164C, strain tpk1, active compounds read low 0.922 | locus YJL166W, strain qcr8, active compounds read low 0.914 | locus YJL168C, strain set2, active compounds read low 0.991 | locus YJL187C, strain SWE1 (second series), active compounds read low 0.931 | locus YJL187C, strain SWE1, active compounds read low 0.978 | locus YJR043C, strain POL32, active compounds read low 1 | locus YJR066W, strain TOR1, active compounds read low 0.903
